# Hits are enriched below; roughly 8.9% of the tested compounds scored in any of these assays.
# 12-hLO inh – qHTS Assay for Inhibitors of 12-hLO (12-human lipoxygenase) | Polyunsaturated fatty acid lipoxygenase ALOX12 (Homo sapiens), P18054 | purified 12-hLO, xylenol orange hydroperoxide absorbance | Potency, µM (highest dose often 57.1 µM), usual class: inhibitors | actives 0.12% (n = 150,000); note: nearly all actives have a fitted effect of over 55% in size
#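 Purified human 12hLO (150 nM), preincubated 15 min with compound, then 40 uM arachidonic acid for 30 min, room temperature, Hepes pH 7.0 with 0.01% Triton X-100. Hydroperoxide detected by ferrous iron/xylenol orange; 573/405 nm absorbance ratio gives reaction progress.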
# IMPase inh – qHTS Assay for Identifying the Cell-Membrane Permeable IMPase Inhibitors; inhibition (IP1 accumulation), % at 46.1 µM; CHO-M1 cells, IP1 accumulation, HTRF TR-FRET ratio; 120,000 tested, under 10 active; AID 901, 2007; active = well fitted curve in the direction sought with a large enough effect in the signal ratio, not every such curve was filed as active; inconclusive = small, poorly fitted or top-dose-only effect, or a change in a side signal; inactive = no such curve, though single readings can be large or run the other way; the % refers to the signal ratio;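 note: cells stimulated with carbachol in lithium chloride buffer; higher means more IMPase inhibition seen as more IP1 and lower FRET ratio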
# Target sequence (P97697 whole entry, looked up): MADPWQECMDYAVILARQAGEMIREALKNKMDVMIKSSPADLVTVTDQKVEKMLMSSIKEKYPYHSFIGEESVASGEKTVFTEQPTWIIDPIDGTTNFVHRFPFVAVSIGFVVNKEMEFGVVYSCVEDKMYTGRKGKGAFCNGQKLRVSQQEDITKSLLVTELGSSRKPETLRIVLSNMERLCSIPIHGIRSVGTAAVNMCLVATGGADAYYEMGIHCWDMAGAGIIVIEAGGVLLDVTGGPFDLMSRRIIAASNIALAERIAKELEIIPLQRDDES
#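 CHO-M1 cells (CHO stably expressing M1 receptor), compound up to 46 uM final, stimulated with carbachol (50 uM as added) in buffer with 50mM LiCl, pH 7.4, 30 min at 37C. Cytosolic IP1 read by TR-FRET; AC50 from Hill fits.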
# NPSR antagonist – qHTS Assay for Antagonists of the Neuropeptide S Receptor: cAMP Signal Transduction; Q6W5P4; CHO-NPSR cells, cAMP TR-FRET, antagonist mode; Potency, µM (doses to about 38.3 µM), most hits filed as inhibitors; actives 1% (n = 220,000); AID 1461, 2008; note: nearly all actives have a fitted effect of over 50% in size
# ALDH1A1 block – qHTS Assay for Inhibitors of Aldehyde Dehydrogenase 1 (ALDH1A1); actives 7.3% (n = 220,000); Purified ALDH1A1, NADH fluorescence, propionaldehyde substrate; Aldehyde dehydrogenase 1A1 (Homo sapiens), P00352; Potency, µM (titrated, usually from 75.3 µM), actives largely listed as inhibitors; AID 1030, 2008; active = well fitted inhibition curve with a large enough effect, not every such curve was filed as active; inconclusive = small, poorly fitted or top-dose-only effect, or another doubt; inactive = no such curve, though single readings can be large or run the other way
# IMPase Li cell – qHTS Assay for Identifying the Cell-Membrane Permeable IMPase Inhibitors: Potentiation with Lithium | CHO-M1 cells, IP1 TR-FRET (IP-One), carbachol + lithium | AID 1457, 2008 | actives 0.35% (n = 210,000) | Potency, µM (highest dose often 59.4 µM), usual class: inhibitors;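 note: IP1 builds up when IMPase is blocked and the TR-FRET signal falls; nearly all actives have a fitted effect of over 50% in size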
#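 Lithium-sensitised IP1 accumulation assay; M1-expressing CHO cells treated 30 min at 37C with compound. Competitive antibody detection by time-resolved FRET followed a 10 min room-temperature lysis step.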
# HPGD inh – qHTS Assay for Inhibitors of HPGD (15-Hydroxyprostaglandin Dehydrogenase); 15-hydroxyprostaglandin dehydrogenase [NAD(+)] (Homo sapiens), P15428; purified HPGD, NADH fluorescence kinetic, PGE2 substrate; Potency, µM, hits mostly inhibitors; actives 4.3% (n = 150,000); active = well fitted inhibition curve with a large enough effect, not every such curve was filed as active; inconclusive = small, poorly fitted or top-dose-only effect, or another doubt; inactive = no such curve, though single readings can be large or run the other way
# Target sequence (P15428 whole entry, looked up): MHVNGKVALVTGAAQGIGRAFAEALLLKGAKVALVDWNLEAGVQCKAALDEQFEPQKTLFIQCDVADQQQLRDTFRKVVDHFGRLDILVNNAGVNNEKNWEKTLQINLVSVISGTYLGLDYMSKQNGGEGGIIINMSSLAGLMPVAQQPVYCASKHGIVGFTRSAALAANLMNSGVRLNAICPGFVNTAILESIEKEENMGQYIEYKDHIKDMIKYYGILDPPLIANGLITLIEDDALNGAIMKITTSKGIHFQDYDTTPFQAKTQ
#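 NADH formation kinetics: reaction with 30 uM PGE2 and 1 mM NAD+ (final), 20 nM enzyme, Tris-HCl pH 8 with Tween 20, after 15 min compound preincubation at room temperature. Fluorescence change, last versus first of five reads.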
# Hits are given with their value; n = inactive; u = inconclusive; x = no result given; [ ] = remark or other dose. Unless noted, calls come from the whole dose curve; as a rule, active = well fitted curve in the direction sought with a large enough effect; inconclusive = small, poorly fitted or top-dose-only effect, or another doubt; inactive = no such curve, though single readings can be large; an effect the other way counts as inactive or inconclusive.
SMILES,12-hLO inh,IMPase inh,NPSR antagonist,ALDH1A1 block,IMPase Li cell,HPGD inh
O=C(CSc1nnc(NC2CCCCC2)s1)Nc1ccc2c(c1)C(=O)c1ccccc1C2=O,x,x,n,13µM,n,x
FC(F)(F)c1cccc(-c2nc3nc(Cl)c(Cl)nc3[nH]2)c1,n[11.4 µM],x,6.3µM,u,n,u
COC(=O)/C=C/C(=O)N1CCN(c2cccc(Cl)c2)CC1,n,x,n,10µM,n,n
COc1cccc(NC(=O)CSc2nc3ccccc3c(=O)n2CCCC(=O)N2CCCC2)c1,n,u,n,u,n,28µM
O=C(NCCN1CCOCC1)c1ccc(N2CCCC2)c([N+](=O)[O-])c1,x,x,n,15.8µM,n,x
CN1CCN(C2=C(Cl)C(=O)N(c3cccc(Cl)c3)C2=O)CC1,n,n,n,u,n,n
O=C1CN2CCN(CC2)CC(=O)Nc2ccc(cc2)S(=O)(=O)c2ccc(cc2)NC(=O)CN2CCN(CC2)CC(=O)Nc2ccc(cc2)S(=O)(=O)c2ccc(cc2)N1,n[11.4 µM],x,x,1.6µM,n,n
Cc1ccc2cc(C(c3nnnn3C3CCCC3)N3CCN(c4ccccc4)CC3)c(=O)[nH]c2c1 (centres undefined),n,n,u,8.9µM,n,n
COc1ccccc1NC(=O)c1ccc(NC(=O)CSc2nnnn2C)cc1,n,n,n,0.79µM,n,n
CCCC(C1=C(O)CC(C)(C)CC1=O)C1C(=O)CC(C)(C)CC1=O (centres undefined),n,n,n,22µM,n,n
COc1ccc2[nH]c(-c3ccccc3)cc(=O)c2c1,n[0.00818 µM],x,x,u,n,u
CC(=O)Nc1ccc(NC(=O)COc2ccc([N+](=O)[O-])cc2)cc1,x,x,n,11.2µM,n,x
CCN1CCc2c(sc(NC(=O)c3ccc(S(=O)(=O)N4CCOCC4)cc3)c2C(N)=O)C1,n,n,n,39.8µM,n,n
Cc1ccc(CN2CCN(/N=C/c3cc(Br)cc(Br)c3O)CC2)c(C)c1,n,n,n,n,n,n
CC(C)OC(=O)c1c(NC(=O)CCn2nnc3ccccc32)sc2c1CCCC2,n,n,n,25.1µM,n,n
COc1ccc(NC(=S)NC(C)C(c2ccccc2)N2CCOCC2)cc1 (centres undefined),x,x,n,n,n,x
Cc1cc(C(C#N)c2ccccc2F)n2ncnc2n1 (centres undefined),x,x,n,16µM,n,x
O=C(CCl)N(c1ccccc1)C1CCCCC1,x,x,n,0.0355µM,n,x
Cc1ccc(-n2nc3c(c2NC(=O)c2ccc4c(c2)OCO4)CS(=O)C3)cc1 (centres undefined),n,n,n,n,n,n
O=S(=O)(N/N=C/c1ccc(N2CCOCC2)cc1)c1ccccc1,x,x,n,10µM,n,x
S=c1[nH]nc(-c2ccncc2)n1/N=C/c1cn(-c2ccccc2)nc1-c1ccccc1,x,x,n,x,x,x
O=C(CSCc1cnn(-c2ccccc2)c1-n1cccc1)NCc1ccc2c(c1)OCO2,n,n,n,u,n,n
COc1ccccc1C1NC=C([N+](=O)[O-])C=C1[N+](=O)[O-] (centres undefined),n,x,n,8.9µM,n,3.5µM
O=C(NCCN1CCOCC1)c1cc2sccc2n1Cc1ccc(F)cc1,n,n,n,n,n,25µM
COc1ccc(C(=O)NC(=S)Nc2ccccc2N2CCCCC2)cc1[N+](=O)[O-],u,x,n,u,n,n
SMILES,12-hLO inh,IMPase inh,NPSR antagonist,ALDH1A1 block,IMPase Li cell,HPGD inh
Cc1ccc(C(=S)N2CCN(Cc3ccccc3)CC2)s1,x,x,n,14µM,n,x
O=[N+]([O-])c1cccc(/C=N\Nc2ccc3ccccc3n2)c1O,n[11.4 µM],x,x,1.58µM,n,n
O=C(O)c1cccc(CSc2nnc(-c3ccco3)o2)c1,n,n,n,n,n,n
Cc1ccc(C)c(N(CC(=O)NN=C2CCCCCCC2)S(C)(=O)=O)c1,n,n,n,n,n,n
O=C(Nc1ccccc1)c1ccc(S(=O)(=O)N2CCOCC2)cc1,n,n,n,n,n,n
COc1cccc(-c2cc(C(F)(F)F)n3nc(C(=O)N4CCCCC4c4cccnc4)cc3n2)c1 (centres undefined),x,x,u,22.4µM,n,x
CCOC(=O)c1cc(NC(=O)c2ccoc2C)cc(C(=O)OCC)c1,n,n,u,6.3µM,n,n
CCCCCCCn1c(=N)n(CC(=O)c2ccco2)c2ccccc21,n,n,n,n,n,n
COc1cccc(C2CN(c3ccc(F)cc3F)N=C2c2cccs2)c1OC (centres undefined),n,u,n,u,n,u
O=C1CC(N2CCCCC2)C(=O)N1c1ccccc1 (centres undefined),n,n,n,u,n,n
O=C1NC(c2ccccc2)=C(c2nc3ccccc3s2)C(c2ccc(F)cc2)N1 (centres undefined),n,n,n,n,n,n
CCOc1cccc(CN2CCN(c3cccc(C(F)(F)F)c3)CC2)c1O,n,n,10µM,n,n,n
O=C1c2ccncc2C(=O)N1Cc1cccc(Cl)c1,n,n,n,n,n,17.8µM
COCC(C)NS(=O)(=O)c1ccccc1 (centres undefined),x,x,n,n,n,x
O=S(=O)(CCN1CCSCC1)c1ccccc1,x,x,n,x,x,x
O=[N+]([O-])c1cc(-c2nnc(N3CCOCC3)c3ccccc23)ccc1N1CCOCC1,x,x,n,10µM,n,x
FC(F)(F)c1cccc(NC(=S)NNC(=S)NCc2ccccc2)c1,u,n,n,0.562µM,n,u
Cc1ccc(NS(=O)(=O)c2cc(C(=O)O)ccc2Cl)c(C)c1,n,n,n,n,n,n
CC(C)NCC(O)COCCOc1ccc(Cl)cc1 (centres undefined),x,x,n,x,x,x
